High-throughput results from PubChem.
eLon inh: E. coli protease La inhibition; P0A9M0; purified E. coli Lon protease, fluorescence polarization; inhibition, % at 7.94 µM; 0.42% of 360,000 active; in the data active = inhibition above about 13%, passing the limit was not always enough
C-LANA FP: inhibitors of KSHV LANA C-terminal domain DNA binding; MBP-C-LANA/FAM-LBS DNA binding, fluorescence polarization; inhibition, % at 9 µM; 0.078% of 340,000 active;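 active = highest replicate inhibition at or above 60% at 9 µM, even if other replicates fall short; inactive = all replicates below 60% inhibition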
MEX-5 binding: C. elegans MEX-5 TCR-2 RNA binding activity. Q9XUB2. 0.38% of 300,000 active. MEX-5/FITC-TCR2 RNA binding, fluorescence polarization; active compounds read low. AID 1832. activity score (negative = inhibition of binding), % at 10 µM;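 active = inhibition past about -25% in most replicates, and total fluorescence under double the plate's negative control median, limit read from the data; inconclusive = replicates evenly split on the limit, or fluorescence at least double controls; inactive = too little inhibition in most replicates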
Keap1 Nrf2 FP: inhibitors of human Keap1-Nrf2 protein-protein interaction; 0.15% of 340,000 active; Q14145; Keap1 Kelch-Nrf2 peptide fluorescence polarization, 1536-well; inhibition, % at 9.4 µM; in the data active = inhibition above about 12%; inconclusive = no clear call, values can overlap the other calls; inactive = below about 7.3%;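 also: human Keap1 Kelch domain with fluorescein labeled Nrf2 9mer peptide probe; higher means more block of Keap1 binding to Nrf2 peptide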
GLD-1 TGE inh: GLD-1-TGE RNA interaction inhibition (C. elegans); 0.44% of 320,000 active; purified GLD-1 + fluorescein TGE RNA, fluorescence polarization; AID 2280; Q17339; inhibition, % at 5.96 µM;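 active = percent inhibition above a per-plate cutoff, the plate mean of test compounds plus 3 SD, cut at about 30% in these data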
Bcl-xL primary: inhibitors of human Bcl-xL | Q07817 | GST-Bcl-xL / FITC-Bim BH3 peptide fluorescence polarization | inhibition, % at 10.9 µM | 0.7% of 320,000 active;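 active = inhibition above the mean of all tested compounds plus 3 SD, cutoff set per campaign, cut at about 30% in these data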;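 also: inhibitors lower millipolarization by displacing the labeled peptide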
Target sequence (Q07817 whole entry, looked up): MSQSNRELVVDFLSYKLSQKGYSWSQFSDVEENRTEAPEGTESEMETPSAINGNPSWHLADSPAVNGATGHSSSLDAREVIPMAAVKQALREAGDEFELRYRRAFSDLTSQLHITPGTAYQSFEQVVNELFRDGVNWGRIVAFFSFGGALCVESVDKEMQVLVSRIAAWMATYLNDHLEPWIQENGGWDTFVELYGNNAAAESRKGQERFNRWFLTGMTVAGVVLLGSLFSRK
Numbers stand for hits; . = inactive; ? = inconclusive; / = not tested or not shown; + = active, no number. Rows were chosen to be rich in hits. Some 1.2% of all compounds tested hit in one or more screens of this group.

SMILES	eLon inh	C-LANA FP	MEX-5 binding	Keap1 Nrf2 FP	GLD-1 TGE inh	Bcl-xL primary
Cc1cnc(C(=O)OCc2nc3ccsc3c(=O)[nH]2)cn1	.	.	/	.	.	30
COC(=O)CCC(=O)OC1(C)C(=O)C=C2C=C(C3CC3)N(c3cccc(C#N)c3)C=C2C1=O (stereo not given)	.	.	.	.	.	47
CCN1CCN(Cc2c(O)ccc3c2O/C(=C\C=C\c2ccccc2)C3=O)CC1	.	.	?	.	.	.
O=C(C[n+]1cc(Br)cc2ccccc21)c1ccc(Cl)cc1	.	.	.	.	.	84
CCOC(=O)c1sc(=S)n(-c2ccc(F)c(F)c2)c1N	.	.	.	.	.	.
O=C1/C(=N\S(=O)(=O)c2cccs2)C([n+]2cccc(Cc3ccccc3)c2)=C([O-])c2ccccc21	.	.	?	.	179.2	+
COC(=O)C1=C(C)N(Cc2ccccc2)C(=NCc2ccc(OC)cc2)N[C@H]1c1ccccc1	.	.	/	.	.	/
COc1ccccc1C(O)c1ncc(-c2cccc3ccccc23)[nH]1 (stereo not given)	.	/	/	/	/	/
COc1cccc(OC)c1C(=O)Nc1sc2c(c1C(N)=O)CCN(Cc1ccccc1)C2	.	.	.	.	.	.
CCOc1ccc(N(CC(=O)NCc2ccc(F)cc2)C(=O)c2snc(C(N)=O)c2N)cc1	.	.	.	.	.	.
Cc1cc(O)c(C=O)c2c1C(=O)Oc1c(CO)c(O)c3c(c1O2)C(O)OC3=O (stereo not given)	72	118	/	47	.	48
COCC(=O)NCCc1ccc(S(N)(=O)=O)cc1	.	.	.	.	.	.
O=c1cc(-c2ccccc2Cl)oc2c(NS(=O)(=O)c3cc(Cl)cc(Cl)c3O)ccc(O)c12	.	.	-55	.	.	.
Cc1ccc(NC(=O)C2=C(C(=O)O)CCCC2)cc1Br	.	.	.	.	.	.
Clc1cccc(CN2CCC3CC2c2cc(N4CCCCC4)ccc23)c1 (stereo not given)	.	.	/	.	/	/
COc1ccc(N=CC2=C(Nc3ccc(OC)cc3)c3c(C)nn(-c4ccccn4)c3CC2)cc1	/	/	/	/	+	+
CCc1cc(Cn2nc(-c3ccccc3)cc2C(=O)NCc2ccc(C)cc2)on1	.	.	.	.	.	.
COC(=O)CCCC1=CC2=CC(=O)C(C)(OC(=O)c3ccco3)C(=O)C2=CO1 (stereo not given)	/	/	-42	/	73	67
CC1C(=O)N(Cc2cn(CC3CCCCC3)nn2)CCS(=O)(=O)N1Cc1ccc(-c2ccc(Cl)cc2)cc1 (stereo not given)	.	/	/	/	/	/
CCC(C)n1c(=N)c(C#N)cc2c(=O)n3cc(C)ccc3nc21 (stereo not given)	.	.	-34	.	.	.
CC(=O)N1CCN(c2nc(-c3ccco3)c3c(c2C#N)CC(C)(C)SC3)CC1	.	.	.	.	.	.
O=C1Nc2cc(Cl)cnc2N2CCCC12 (stereo not given)	.	.	-37	.	.	36
COc1ccccc1N1C(=O)S/C(=C\c2ccc(C)s2)C1=O	.	.	-32	.	.	.
O=C(c1nc2n(n1)C(c1ccc(Cl)cc1)C=C(c1ccccc1)N2)N1CCOCC1 (stereo not given)	.	.	.	.	47.8	65.2
O=C(O)/C=C/C(=O)NCc1ccccc1	.	.	.	.	.	.
SMILES	eLon inh	C-LANA FP	MEX-5 binding	Keap1 Nrf2 FP	GLD-1 TGE inh	Bcl-xL primary
Clc1ccc(C2Nc3cccc4cccc(c34)N2)cc1	.	.	.	.	.	44
Cn1c(=O)c2[nH]c(CN(Cc3ccccc3)Cc3ccccc3)nc2n(C)c1=O	.	.	.	.	34.5	.
O=S1(=O)N[C@@H](Cc2ccccc2)COc2cccc(N3CCC[C@@H]3CO)c21	.	/	/	/	/	/
CCCCOC(=O)Cn1c2ccc(OC)cc2c2nc3ccccc3nc21	.	.	-28	.	.	.
COC(=O)c1ccccc1-c1c2ccc(=N)cc-2oc2cc(N)ccc12	/	/	/	+	/	/
CCN1CCN(Cc2c(O)ccc3c2O/C(=C\c2ccccc2)C3=O)CC1	.	.	-34	.	.	54
CCS(=O)(=O)NCc1ccc2[nH]c3c(c2c1)CCCC3	/	/	.	/	39.8	58.8
CCC(C)n1c(=N)c(C#N)cc2c(=O)n3cccc(C)c3nc21 (stereo not given)	.	.	?	.	.	.
COc1cc(CN2CCC(C(=O)NCC(C)(C)CN(C)C)CC2)ccc1OCc1ccccc1	.	.	.	.	.	.
COc1ccc2c(c1)OCC1=C2CCC2(C)C(=O)CC=C12 (stereo not given)	/	/	.	/	39	40
CCN(CC(=O)Nc1ccc(OC)cc1)C(=O)CSCC(=O)Nc1cc(C)on1	.	.	/	.	.	.
CCCCN1CC(C)(C)[C@H](CC(=O)NC)C1=O	.	/	/	/	/	/
CCN1C(=O)/C(=C2\SC(=S)N(NC(=O)c3ccccc3O)C2=O)c2ccccc21	.	.	-39.6	.	.	.
S=c1sc2ccccc2n1CCc1ccncc1	.	.	.	.	.	.
NS(=O)(=O)c1ccc(-c2ccc(C=O)o2)cc1	.	.	.	.	.	.
COC(=O)CCC(=O)OC1(C)C(=O)C=C2C=C(C3CC3)N(Cc3ccco3)C=C2C1=O (stereo not given)	.	.	.	.	.	37
CCOC(=O)c1c(-c2ccc(C)o2)csc1NC(=S)NC(=O)c1cccs1	.	.	-33.9	.	.	.
COc1ccc(C2C=C(c3ccccc3)Nc3nc(CCCO)nn32)cc1 (stereo not given)	/	/	/	/	.	.
CN(C)CCNc1oc(COc2ccc(Cl)cc2)nc1C#N	.	.	.	.	.	.
c1ccc2c(SCc3cn4ccccc4n3)nncc2c1	.	.	.	.	.	54
COc1ccc(Oc2cc(Cl)nc(N)n2)cc1	.	.	.	.	.	.
Clc1ccc(SCc2cn3ccccc3n2)cc1	.	.	.	.	.	.
O=S(=O)(NNC(=S)Nc1ccc(S(=O)(=O)Nc2ncccn2)cc1)c1ccc(Br)cc1	.	.	-99	.	.	.
CC[C@]1(C(=O)OC)[C@H]2C(=O)N(C)C(=O)[C@H]2[C@H]2CN(C)C(=NC3CCCCC3)N21	.	.	/	.	/	/
OC[C@@H]1CN(Cc2cccc(C(F)(F)F)c2)C[C@H](n2cnc3c(NCc4ccco4)ncnc32)O1	.	/	/	/	/	/
Cc1sc2nc3ccc(NCc4ccco4)nn3c(=O)c2c1C	.	.	/	.	.	34
O=C1CCCC2=C1C(c1ccc(Br)cc1)c1c([nH]c(=S)[nH]c1=O)N2 (stereo not given)	.	.	.	.	.	34
CN1/C(=C\C=C2/SC(=S)N(CC(=O)O)C2=O)C(C)(C)c2ccccc21	.	.	?	.	.	36
O=C(O)C1Nc2ccc(OC(F)(F)F)cc2C2C=CCC12 (stereo not given)	/	/	.	/	.	48
